The values that follow come from PubChem BioAssay AID493247 (Broad Institute, 2011).

Entries with a potency or affinity are not part of this list. Results filed as inconclusive are left out. Unmarked numbers belong to inactive results.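 Rule for the calls: active = falling luminescence with a fitted half-effect concentration at most ten times the top dose in every repeat; inconclusive = repeats disagree, poor fit, or flat moderate signal drop; inactive = the rest.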

This test in a line: cytotoxicity in NIH/3T3 mouse fibroblasts, dose response, cytotoxicity control, cell-based, mouse embryonic fibroblasts, dry powder, set 2 (AID 493247). The settings on record: NIH/3T3 cytotoxicity, CellTiter-Glo ATP luminescence, 90 h; series mostly up to 19.5 µM; activity change, negative = cytotoxic: at the top concentration. Background: In ATP-based viability assays light output follows the ATP content of the culture.
As to `CCNC(=O)C1(C)CCCN(Cc2cccc(Oc3ccccc3)c2)C1` (stereo unspecified), the “activity change, negative = cytotoxic” value is -2.58%.
For the compound `COc1ccc(CCNC(=O)C2CCCCC2)cc1OC`, the “activity change, negative = cytotoxic” value is 12.5%.
For the compound `O=C(CNC(=O)c1ccco1)N/N=C/c1ccc([N+](=O)[O-])o1`, the “activity change, negative = cytotoxic” value is 2.12%.
Take `CCNC(=O)C1(C)CCCN(C(=O)Cc2ccc(OC)c(OC)c2)C1` (stereo unspecified): the “activity change, negative = cytotoxic” value is -10.4%.
For the compound `COc1ccc(CCN2CC(C(=O)NCc3ccc(F)cc3)CC2=O)cc1OC` (stereo unspecified), the “activity change, negative = cytotoxic” value is 11.9%.
For `CCNC(=O)C1(C)CCN(C(=O)c2ccc(OC)c(OC)c2)C1` (stereo unspecified), the “activity change, negative = cytotoxic” value was 8.84%.
As for `COCCNC(=O)C1(C)CCCN(C(=O)c2cc(OC)c(OC)c(OC)c2)C1` (stereo unspecified), the “activity change, negative = cytotoxic” value was -5.22%.
As for `CCCNC(=O)C1(C)CCN(C(=O)Cc2ccc(OC)c(OC)c2)C1` (stereo unspecified), the “activity change, negative = cytotoxic” value was 3.33%.
With `COc1ccc(CN2CCCC(C(=O)N3CCCC3)C2)c(OC)c1OC` (stereo unspecified), the “activity change, negative = cytotoxic” value was 3.82%.
Next, `COc1cc(CN2CCC(C(=O)NC(C)c3ccc(OC)c(OC)c3)CC2)cc(OC)c1` (stereo unspecified): -5.63%; `CCCNC(=O)C1(C)CCCN(C(=O)c2ccc(OC(F)F)cc2)C1` (stereo unspecified): -13.5%; `CN(Cc1ccccc1)C(=O)C1CCCN(Cc2ccccc2)C1` (stereo unspecified): -26.8%.
For the compound `COc1ccc(CCN(C)C(=O)C2CCCN(Cc3ccccc3C)C2)cc1OC` (stereo unspecified), the “activity change, negative = cytotoxic” value was 3.81%.
Next, `CCCNC(=O)C1(C)CCCN(C(=O)Cc2ccc(OC)c(OC)c2)C1` (stereo unspecified): 3.6%.
For the compound `CCNC(=O)C1CCCN(C(=O)c2cc(OC)c(OC)c(OC)c2)CC1` (stereo unspecified), the “activity change, negative = cytotoxic” value was 3.32%.
In the case of `COc1cc2c(cc1OC)C(C)N(CCC(N)=O)CC2` (stereo unspecified), the “activity change, negative = cytotoxic” value is 2.04%.
